proKLK7 act = activators of human kallikrein-7 zymogen | P49862 | purified proKLK7, EDANS-DABCYL substrate fluorescence; 100% is mature enzyme control, 0% vehicle | activation, % at 7 µM | 370,000 compounds, 0.9% hits | AID 652039;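 active means activation above the mean of all tested compounds plus 3 SD, computed per campaign excluding outliers beyond control limits, cut at about 13% in these data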
GRIN3A LBD mod = NR3A (human) ligand-binding domain modulation | NR3A LBD differential scanning fluorimetry, Tm shift; 0% = protein alone, 100% = glycine-bound protein | Tm shift relative to glycine control, % at 25 µM | 340,000 compounds, 2.5% hits | AID 1259313;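 active means melting temperature shift of at least 10% of the positive control shift, at one fixed dose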
AHR act = activators of human aryl hydrocarbon receptor. AHR-responsive luciferase reporter cells, luminescence. P35869. activation, % at 5 µM. 320,000 compounds, 2.5% hits; in the data active means activation above about 47%;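 further: 0% = vehicle wells and 100% = reference agonist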
ADAM10 inh = ADAM10 inhibition, QFRET primary screen; recombinant ADAM10, EDANS/DABCYL FRET peptide cleavage, 3 h; inhibition, % at 7 µM; O14672; 370,000 compounds, 0.62% hits; AID 720582;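 active means inhibition above a per-campaign cutoff equal to the mean of compounds falling between control-based bounds plus 3 SD, cut at about 20% in these data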;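 further: 0% = DMSO wells while the 100% control is not disclosed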
rCAG RNA binder = molecules binding r(CAG) RNA repeats. AID 651821. r(CAG) RNA repeat, TO-PRO-1 dye displacement fluorescence. 370,000 compounds, 1.3% hits. inhibition, % at 3 µM;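 active means inhibition above the plate cutoff, the mean of all test compounds on that plate plus 3 SD, cut at about 35% in these data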;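 further: 0% = DMSO alone and 100% = 100 µM mitoxantrone as full dye displacement; higher means more dye released from RNA so lower well fluorescence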
ADAM17 inh = inhibits human ADAM17; inhibition, % at 6.95 µM; 370,000 compounds, 0.83% hits; AID 720648; recombinant ADAM17, EDANS/DABCYL FRET peptide cleavage;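 active means inhibition above the mean of compounds lying between control limits plus 3 SD, set per campaign, cut at about 8.5% in these data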;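 further: 0% = DMSO-only wells as the low control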
Target sequence (P78536 215-824 limits assumed): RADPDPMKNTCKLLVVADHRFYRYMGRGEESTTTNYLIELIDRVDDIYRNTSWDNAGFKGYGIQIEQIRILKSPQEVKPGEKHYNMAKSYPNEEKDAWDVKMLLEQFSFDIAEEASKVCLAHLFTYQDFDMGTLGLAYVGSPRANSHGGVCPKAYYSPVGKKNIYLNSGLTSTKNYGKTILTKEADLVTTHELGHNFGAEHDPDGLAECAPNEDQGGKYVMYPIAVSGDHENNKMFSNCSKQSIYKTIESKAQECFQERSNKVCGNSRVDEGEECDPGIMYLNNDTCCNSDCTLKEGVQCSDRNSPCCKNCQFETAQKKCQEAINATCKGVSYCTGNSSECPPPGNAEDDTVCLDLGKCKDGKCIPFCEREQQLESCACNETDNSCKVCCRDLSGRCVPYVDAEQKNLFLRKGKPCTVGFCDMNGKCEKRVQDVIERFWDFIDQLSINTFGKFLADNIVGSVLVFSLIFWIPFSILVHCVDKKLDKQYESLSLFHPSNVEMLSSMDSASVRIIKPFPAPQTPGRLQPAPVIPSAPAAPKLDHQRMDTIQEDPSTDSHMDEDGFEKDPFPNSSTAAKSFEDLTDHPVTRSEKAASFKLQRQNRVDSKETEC
An asterisk follows results filed as active; / = no result shown. The list is not random: actives were taken first. Their share in the collection is about 7%.

SMILES	proKLK7 act	GRIN3A LBD mod	AHR act	ADAM10 inh	rCAG RNA binder	ADAM17 inh
CC(C)CC(=O)NC(=S)Nc1ccc(NC(=O)c2ccco2)cc1	0	19*	-3	7	2	6
CN(C(=O)C1CCN(c2cncnc2)CC1)C1CCCCC1	1	/	/	-7	0	-4
Oc1ccc(Nc2nc(-c3ccc4ccccc4c3)cs2)cc1	0	/	64*	1	29	-2
Nc1[nH]n2c(=O)cc(-c3ccccc3)nc2c1N=Nc1ccccc1	0	16*	3	-5	13	-2
COc1ccc(C(C)=O)cc1CSc1nc2ccccc2c(=O)n1-c1ccccc1	0	3	3	-4	2	-3
O=C(NCC1CCCO1)C(c1cccs1)N(C(=O)c1ccc(-c2ccccc2)[nH]1)C1CCCC1 (configuration not stated)	0	-1	0	14	7	7
COc1ccc(-c2nc(-c3ccccc3)c(-c3cccs3)[nH]2)cc1OC	-6	-3	81*	-296	7	-115
Cc1cc(/C=C2/NC(=O)N(c3ccccc3)C2=O)c(C)n1-c1cccnc1	0	-7	109*	-18	5	-5
COC(=O)C1CN(Cc2ccc(F)cc2)CCS(=O)(=O)N1Cc1cn(Cc2ccc(F)cc2)nn1 (configuration not stated)	0	/	/	-3	1	-4
COc1ccc(/C=C2\SC(=S)N(Cc3cccnc3)C2=O)cc1C	0	-1	9	-4	0	1
Cc1ccc(NC(=S)/C(C#N)=C2/Nc3ccccc3S2)cc1	-1	/	/	8	92*	2
Cc1cccc(Oc2coc3cc(OC(=O)c4cccs4)ccc3c2=O)c1	41*	1	3	-180	3	-62
Oc1ccc(/C=N/Nc2cccc3cccnc23)c(O)c1	-2	32*	17	-3	21	-6
COc1ccccc1NC(=O)CCN1C(=O)C2CC=C(Cl)CC2C1=O (configuration not stated)	0	-5	3	11	6	-2
COC(=O)C1=C(C)N(Cc2ccc(F)cc2)C(=S)NC1c1cccc(OC)c1 (configuration not stated)	0	/	/	15	3	3
S=C(Nc1ccccn1)c1ccccn1	0	1	61*	-3	-3	-3
O=C(NCC1CCN(C(=O)C(=O)c2cc3ccccc3o2)CC1)c1ccc2c(c1)OCC2	0	/	/	6	4	2
Cc1[nH]n(-c2ccccc2)c(=O)c1/C=N/Nc1nncc(-c2ccccc2)n1	-4	-23	53*	-169	24	-61
COc1ccc(C(=O)n2nc(-c3ccccc3)nc2SC)cc1	0	17*	/	4	1	-1
CS(=O)(=O)N1CCC[C@]2(CC[C@H](CCC#N)O2)C1	0	/	/	-3	2	-2
Cc1ccc(Nc2nnc(SCC(=O)Nc3ccc(S(=O)(=O)N4CCOCC4)cc3)s2)cc1	1	33*	0	5	15	-2
N#CC1=C(c2ccccc2)/C(=C/c2ccccc2)OC1=O	0	27*	0	-7	7	-4
COC(=O)c1cc2c(c3c4ccccc4n(S(=O)(=O)c4ccccc4)c13)C(=O)N(Cc1ccc(N(C)C)cc1)C2	-2	/	/	10	17	3
O=C(CNc1ccc2ccccc2c1)N/N=C/c1ccc(OC(=O)/C=C/c2ccco2)cc1	0	21*	24	-10	20	2
CCOC(=O)CC1C(=O)NCCN1C(=O)c1ccc(Cl)cc1 (configuration not stated)	-1	1	0	-10	-2	-2
SMILES	proKLK7 act	GRIN3A LBD mod	AHR act	ADAM10 inh	rCAG RNA binder	ADAM17 inh
COCCOc1ccc(C(F)(F)F)cc1NC(=O)CN1C(=O)NC2(CCc3ccccc32)C1=O (configuration not stated)	0	-14	5	3	4	-1
CCc1sc(C(=O)Nc2cc(Cl)ccc2N2CCCCC2)cc1C	0	1	1	-2	3	1
Cc1nc(C)c(C(=O)OCC(=O)NCc2ccccc2)s1	0	-2	0	-2	1	-4
COc1ccc([C@H]2OC(=O)C[C@H]2C(=O)N2CCN(c3ccccc3Cl)CC2)cc1OC	-1	/	/	-8	0	0
CC(=O)c1cccc(NC(=O)C2C3C=CC(C3)C2C(=O)O)c1 (configuration not stated)	0	0	1	-6	0	-2
NS(=O)(=O)c1ccc(Nc2nc(-c3ccc(O)cc3O)cs2)cc1	0	15*	7	0	10	-2
Cc1cc(Cl)nc(SCC(=O)c2ccccc2)n1	0	4	61*	2	0	2
Cc1cc2nc(-c3ccc(F)cc3)c(Cc3ccccc3)n2c(C)c1Br	1	/	/	-2	4	-2
CCn1c2c(n(C(C)=O)c1=O)C[C@@H](c1ccccc1)[C@@H](C)[C@@H](C(=O)N1CCCC1)C2	0	/	/	-3	0	-1
CC1CCN(c2c3c(nc4ncnn24)CCCC3)CC1	1	/	/	0	-1	1
O=C1CNCc2[nH]c3ccccc3c2N1c1ccccc1	-1	-3	54*	-30	9	-5
COC1=C[C@H](C(=O)NCCNC(C)=O)[C@@]2(C)Cc3ccccc3[C@H]2CC1=O	1	/	/	-3	4	0
CC(=O)Nc1ccc(S(=O)(=O)N(Cc2ccccc2)C(C)C)cc1	0	1	1	6	5	2
COc1ccc2[nH]cc(CCNC(=O)Nc3ccccc3)c2c1	0	5	-2	-1	5	-7
O=C(CCc1nc2ccccc2c(=O)[nH]1)Nc1ccccc1N1CCCCC1	1	/	/	3	3	-3
CC(C)(C)C(=O)/C=C1\NC(=O)CS1	1	0	1	3	1	1
O=C(COc1cc(Cl)c(Cl)cc1Cl)Nc1ccc([N+](=O)[O-])cc1Cl	0	10*	6	11	1	0
C[C@H](O)[C@@H]1C(=O)N2CCc3ccc(N4CCN(C)CC4)cc3[C@@H]2C[C@@H]1N(C)C(=O)c1ccc(C#N)cc1	3	1	/	-11	-1	-1
CCCCNC(=O)NS(=O)(=O)c1ccc(NC(=O)CSc2nnc(-c3ccc(Cl)cc3)n2N)cc1	0	/	/	-5	16	-3
CN(C)S(=O)(=O)Oc1ccsc1C(=O)Nc1cccc(Cl)c1Cl	-1	-13	60*	12	9	2
Oc1nc(Nc2ccccc2)sc1/C=C1\C=Nc2ccccc21	0	27*	147*	6	34	0
O=C(Nc1nc2ccccc2s1)c1cc(-c2ccco2)nc2ccccc12	9	3	56*	-335	20	-105
O=C(/C=N/O)Nc1ccc2sc3ccccc3c2c1	0	34*	0	4	17	2

From PubChem BioAssay
